Experimental findings from ChEMBL document CHEMBL3988442, “University of Dundee, Small-Polar-MMV Screening Library” (2021) are described below.

The target of experiment [1] is T1, Aspartate--tRNA(Asp/Asn) ligase (Mycobacterium tuberculosis (strain ATCC 25618 / H37Rv)) (UniProt P9WFW3). Also: in the data most compounds retested in dose-response had high values.
T1 sequence (whole entry): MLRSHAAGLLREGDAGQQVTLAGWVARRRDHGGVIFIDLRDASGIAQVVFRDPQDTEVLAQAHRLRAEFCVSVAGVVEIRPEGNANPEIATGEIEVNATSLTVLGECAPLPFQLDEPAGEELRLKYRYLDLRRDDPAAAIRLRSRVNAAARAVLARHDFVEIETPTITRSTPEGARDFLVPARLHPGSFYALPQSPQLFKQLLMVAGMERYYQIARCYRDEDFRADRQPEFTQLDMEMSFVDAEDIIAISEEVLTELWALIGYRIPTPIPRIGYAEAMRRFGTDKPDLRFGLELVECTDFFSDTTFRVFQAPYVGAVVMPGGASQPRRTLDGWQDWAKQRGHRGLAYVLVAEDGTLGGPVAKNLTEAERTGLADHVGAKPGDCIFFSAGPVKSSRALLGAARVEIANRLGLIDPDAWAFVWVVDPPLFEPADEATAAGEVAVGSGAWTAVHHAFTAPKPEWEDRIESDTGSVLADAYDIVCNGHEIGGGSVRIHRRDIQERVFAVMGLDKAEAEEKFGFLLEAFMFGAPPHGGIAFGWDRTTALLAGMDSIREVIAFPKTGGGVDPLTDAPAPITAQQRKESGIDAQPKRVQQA
As to the kind of experiment: Assay for Asp RNA synthetase-1 from Mycobacterium tuberculosis. The class given is functional. As to conditions: 30 µM. Also noted: scale not given: direction of the effect not stated beside the values.

Experiment [2] has as its target Shiga toxin 2 (Escherichia coli O157:H7) (UniProt P09385+P09386). Nature of the experiment: E. coli 0.157:H7 Shiga Toxin SOP - stx2 screening assay. The class given is functional. The settings on record: 30 µM. Also on record: scale not given: direction of the effect not stated beside the values.

For the compound `CC(C)c1nc2n(n1)CC(NCc1nnc(-c3ccco3)o1)CC2` (centres undefined), the Percent Effect in experiment [1] is -3.46%; in experiment [2], 11.7%.
In the case of `Cc1cncc(C2CCCN(C(=O)c3scnc3C)C2)n1` (centres undefined), the Percent Effect in experiment [1] is -4.36%; in experiment [2], -1.58%.
Take `CCn1cc(NC(=O)NCC(O)CN2CCCCC2)cn1` (centres undefined): the Percent Effect is -0.173% in experiment [1] and 21.2% in experiment [2].
The corresponding values for `CCc1cc(NCCNc2cccnc2)n2nccc2n1` are 0.0112% and -5.46%.
As to `O=C(Cn1c(=O)nc2n1C(=O)N(c1ccccc1)C2)Nc1ccccc1`, the Percent Effect in experiment [1] is -4%; in experiment [2] it was 16.3%.
For `Cc1nc(CN2CCCN(C(=O)C3(C#N)CCCCC3)CC2)cs1`, the Percent Effect turned out to be 1.34% in experiment [1] and 11.8% in experiment [2].
Taken in the same sequence, the figures for `CCc1nc(C2CCCN(C(=O)c3cccc4c3ccn4C)C2)no1` (centres undefined) were -0.845% and 4.78%.
In the case of `CCCNC(=O)CN1CCC(C(=O)Nc2cnn(CC)c2)CC1`, the figures for the Percent Effect in experiment [1] and in experiment [2] were 0.927% and 20.3%, respectively.
Turning to `O=C(CN1CCN(CC(O)C2CC2)CC1)NCc1ccc(F)cc1` (centres undefined), the Percent Effect in experiment [1] was -0.889%; in experiment [2], -4.46%.
Regarding `CC(O)CN1CCN(C(=O)c2ccc3c(c2)COC3)CC1` (centres undefined), the Percent Effect in experiment [1] was -4.85%; in experiment [2], -19.4%.
For the compound `CC(C)CC1SCC(=O)Nc2c1cnn2C(C)C` (centres undefined), the Percent Effect is 3.17% in experiment [1] and -18.7% in experiment [2].
Take `CC(C)NC(=O)c1ccc2c(c1)nc1n2CCN(c2ccccc2)C1`: the results for the Percent Effect in experiment [1] and in experiment [2] were 0.0581% and -15.6%, respectively.
`O=C(NCCc1nnc2n1CCC2)NC1(c2cccc(F)c2)CC1`: the Percent Effect was 3.98% in experiment [1] and -25% in experiment [2].
Take `O=C(c1ccco1)N1CCC2(CCOC2)C1` (centres undefined): the Percent Effect is 2.53% in experiment [1] and -46.7% in experiment [2].
With `Cc1cc(C(=O)NCc2ccc(N3CCCC(C(N)=O)C3)cc2)[nH]n1` (centres undefined), the Percent Effect was -3.98% in experiment [1] and -16.8% in experiment [2].
On to `Cc1ccc(CCC(=O)N(C)CCN2CCOCC2)c(C)c1`, for which the Percent Effect in experiment [1] is -4.01%; in experiment [2] it was -8.65%.
As to `N#Cc1cccc(S(=O)(=O)NC(=O)COc2ccc3c(c2)CCC3)c1`, the values for the Percent Effect in experiment [1] and in experiment [2] were -0.478% and 8.82%, respectively.
Turning to `CC(=O)N1N=C(c2ccccc2)OC1C(=O)NCCC1=CCCCC1` (centres undefined), the Percent Effect in experiment [1] was 0.28%; in experiment [2], 22.5%.
On to `O=C(c1ccc2c(c1)COC2)N1CCN(CC2CC2)CC1`, for which the Percent Effect was -0.514% in experiment [1] and -1.4% in experiment [2].
For the compound `COc1cc(C(=O)N(Cc2ccco2)C2CC2)cc2c1OCCO2`, the Percent Effect in experiment [1] is 1.56%; in experiment [2] it was -6.37%.
`CN(CCN1CCOCC1)C(=O)CCc1cccc(Cl)c1`: the Percent Effect was -4.7% in experiment [1] and -13.5% in experiment [2].
Regarding `COc1cc(N2C[C@@H]3COC[C@]3(COCc3cccc(C)n3)C2)ncn1`, the Percent Effect in experiment [1] was -0.107%; in experiment [2], -2.46%.
`O=C(Nc1ccc(CCN2CCC(O)CC2)cc1)C1CCOCC1`: the figures for the Percent Effect in experiment [1] and in experiment [2] were -1.86% and -38.6%, respectively.
Consider `COc1cccc(OC)c1C(=O)N1CCN(c2ccccc2F)CC1`, for which the Percent Effect in experiment [1] was found to be 1.49%; in experiment [2] it was 35.2%.
`Cc1ccc(N2CC[C@H]3O[C@@H](C(=O)NCc4ccco4)CC[C@H]32)nn1`: the Percent Effect was 12.5% in experiment [1] and -10.5% in experiment [2].
In the case of `CC(C)c1nn(C)c(N(C)C)c1CNCCC(=O)NC1CCCC1`, the Percent Effect in experiment [1] is -3.2%; in experiment [2], -5.9%.
The corresponding values for `Cc1cnn(CC2CCCCN2Cc2nc(-c3ccoc3)no2)c1` (centres undefined) are 2.91% and 26.6%.
As for `CNC(=O)[C@H]1C[C@@H]2CN(S(=O)(=O)c3ccccc3)C[C@@H]2N1C(C)=O`, the Percent Effect in experiment [1] is 2.08%; in experiment [2], -6.09%.
Take `CN(C)C(C)(C)CNC(=O)C(C)(C)c1ccccc1F`: the Percent Effect is -0.279% in experiment [1] and 13.2% in experiment [2].
Turning to `COc1cccc(C(=O)NCCCN2CCc3ccccc3C2)c1OC`, the Percent Effect in experiment [1] is -2.13%; in experiment [2] it was -9.33%.
For `COc1ccc(NC(C)C(=O)N2CCN(Cc3ccccc3)CC2)cn1` (centres undefined), the Percent Effect in experiment [1] is 3.97%; in experiment [2] it was -11.8%.
On to `CN(Cc1nnc(-c2ccco2)o1)CC1CCCN1c1cccnn1` (centres undefined), for which the Percent Effect stood at 7.29% in experiment [1] and 11.7% in experiment [2].
As to `O=C(c1ccc(-n2cccn2)nc1)N1CCCN(c2cccnn2)CC1`, the Percent Effect is -4.61% in experiment [1] and 3.17% in experiment [2].
Consider `Cc1nc(N2CCCC2)nc2c1CCN(C(=O)C1CCCC1)CC2`, for which the Percent Effect in experiment [1] is 0.726%; in experiment [2], -9.64%.
On to `COc1ccc(CN(C)CC(=O)NC2(C)CCS(=O)(=O)C2)cc1F` (centres undefined), for which the Percent Effect was 10.4% in experiment [1] and -2.83% in experiment [2].
With `COc1cc2nc(C)n(CC(=O)NCCCN(C)C)c(=O)c2cc1OC`, the Percent Effect in experiment [1] was -0.232%; in experiment [2], -51.4%.
The corresponding values for `CN(C)c1ccc(CCNC(=O)NCc2ccc(N(C)C)nc2)cc1` are 2.84% and 5.6%.
Regarding `O=C(Cn1cc(C(=O)O)ccc1=O)Nc1ccc(Cl)cc1F`, the Percent Effect was -4.96% in experiment [1] and -33.4% in experiment [2].
Regarding `O=C(NCCn1ccnc1)N1CCCC1c1ccsc1` (centres undefined), the values for the Percent Effect in experiment [1] and in experiment [2] were -7.57% and -9.24%, respectively.
In the case of `CC(C)n1ccnc1C1CCN(Cc2ccc(Cl)c(F)c2)CC1`, the Percent Effect in experiment [1] was 9.45%; in experiment [2], -39.8%.
The corresponding values for `O=S(=O)(NCC1(O)CCOc2ccccc21)c1ccc(Br)s1` (centres undefined) are 3.31% and 17.9%.
Taken in the same sequence, the figures for `CCC1=N[C@@]2(CC[C@@H]3CN(C(=O)NCC(C)C)C[C@@H]32)C(=O)N1CC(C)C` were 4.11% and -9.55%.
For the compound `CS(=O)(=O)CCC(=O)Nc1cnn(-c2ccccc2Cl)c1`, the Percent Effect in experiment [1] was -3.18%; in experiment [2], -52.3%.
As for `COCc1cccc(NC(C)C(=O)N(C)Cc2cccc(F)c2)c1` (centres undefined), the Percent Effect in experiment [1] was -0.296%; in experiment [2], -8.46%.
`CC(C)CN1CCN(Cc2nc3ccccc3[nH]2)[C@H]2CS(=O)(=O)C[C@H]21`: the Percent Effect in experiment [1] was 4.05%; in experiment [2], -16.9%.
On to `OC(COc1ccc(F)cc1)CN1CCC(Cn2cccn2)CC1` (centres undefined), for which the Percent Effect in experiment [1] is 1.46%; in experiment [2] it was -35.3%.
With `O=C(c1ccc[nH]1)N1CCn2cc(CN3CCCC3)nc2C1`, the Percent Effect in experiment [1] was -2.37%; in experiment [2], 0.78%.
Consider `CCN(CC)CCNC(=O)c1ccn(COc2cc(C)cc(C)c2)n1`, for which the Percent Effect is -3.4% in experiment [1] and -48.5% in experiment [2].
In the case of `COCc1noc(-c2ccc(N3CCCCC3CO)nc2)n1` (centres undefined), the Percent Effect in experiment [1] is -2.46%; in experiment [2] it was -5%.
Regarding `O=C1CC(c2ccsc2)c2c(n(C3CCOCC3)[nH]c2=O)N1` (centres undefined), the Percent Effect is -2.53% in experiment [1] and -30.3% in experiment [2].
Taken in the same sequence, the figures for `Fc1cccc(N2CCCC3(CN(Cc4ccncc4)CCO3)C2)c1` (centres undefined) were 5.63% and -4.22%.
Taken in the same sequence, the figures for `CNC(=O)CS(=O)(=O)Cc1coc(-c2ccc(F)cc2)n1` were -1.26% and -3.77%.
